In ChEMBL document CHEMBL4808148, “HDAC6 screening dataset using tau-based substrate in an enzymatic assay yields selective inhibitors and activators” (2021) one finds inhibition data, which are given here for 49 molecules.

Screen size: about 5,600 compounds; about 390 (7%) showed an effect of 50% or more. The list comes from a sample in which strong results are over-represented; it also holds similar structures and randomly drawn compounds.

The target of test [1] is T1, Protein deacetylase HDAC6 (Homo sapiens) (UniProt Q9UBN7).
T1 sequence (whole entry): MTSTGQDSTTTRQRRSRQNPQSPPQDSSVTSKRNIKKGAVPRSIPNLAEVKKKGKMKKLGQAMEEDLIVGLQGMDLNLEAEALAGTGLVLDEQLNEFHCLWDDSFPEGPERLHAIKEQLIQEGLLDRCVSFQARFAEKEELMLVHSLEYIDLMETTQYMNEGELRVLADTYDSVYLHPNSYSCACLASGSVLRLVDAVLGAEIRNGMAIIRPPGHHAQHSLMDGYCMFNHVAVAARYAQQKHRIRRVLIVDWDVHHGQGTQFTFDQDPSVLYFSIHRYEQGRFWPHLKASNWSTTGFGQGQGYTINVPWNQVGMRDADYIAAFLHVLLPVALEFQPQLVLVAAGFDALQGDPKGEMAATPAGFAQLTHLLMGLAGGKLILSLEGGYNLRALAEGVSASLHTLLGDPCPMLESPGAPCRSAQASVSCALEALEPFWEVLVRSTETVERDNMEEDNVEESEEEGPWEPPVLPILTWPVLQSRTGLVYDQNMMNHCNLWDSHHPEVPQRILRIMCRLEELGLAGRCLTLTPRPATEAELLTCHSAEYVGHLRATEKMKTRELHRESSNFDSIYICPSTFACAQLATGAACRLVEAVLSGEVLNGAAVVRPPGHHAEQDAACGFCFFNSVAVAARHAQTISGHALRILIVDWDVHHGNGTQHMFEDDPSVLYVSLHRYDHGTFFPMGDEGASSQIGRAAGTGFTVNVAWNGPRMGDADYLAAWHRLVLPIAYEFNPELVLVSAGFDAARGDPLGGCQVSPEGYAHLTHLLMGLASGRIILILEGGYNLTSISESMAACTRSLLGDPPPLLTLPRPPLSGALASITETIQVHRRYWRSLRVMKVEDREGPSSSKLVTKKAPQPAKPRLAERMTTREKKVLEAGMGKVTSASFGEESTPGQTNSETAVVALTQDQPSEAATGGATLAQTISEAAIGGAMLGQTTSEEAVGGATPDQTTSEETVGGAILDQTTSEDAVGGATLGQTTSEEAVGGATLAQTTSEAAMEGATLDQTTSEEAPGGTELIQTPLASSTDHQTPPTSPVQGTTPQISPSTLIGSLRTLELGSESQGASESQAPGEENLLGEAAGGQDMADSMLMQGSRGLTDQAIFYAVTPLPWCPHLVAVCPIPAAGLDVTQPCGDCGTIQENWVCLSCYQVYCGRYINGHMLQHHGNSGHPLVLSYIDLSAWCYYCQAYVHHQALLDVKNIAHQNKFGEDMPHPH
The note with it: at 10 µM.

Test [2] has as its target Protein deacetylase HDAC6 (Homo sapiens) (UniProt Q9UBN7). The conditions noted are these: at 10 µM. The source holds these as a separate data set.

One may read the inhibition as the drop in the measured response relative to a control, in per cent. For the molecule `O=C(N[C@@H](Cc1c[nH]c2ccccc12)C(=O)O)c1ccc(Cl)cc1`, in test [1], the inhibition was 21.4%.

Regarding `CN(C)CCC(O)(c1ccccc1)c1ccccc1Cl` (centres undefined), the inhibition in test [1] is 36.5%.

For `O=C(c1ccc2c(c1)OCO2)N1CCCCC1`, the inhibition in test [1] is 21.9%.

Turning to `Cc1cc(-c2ccc(/N=N/c3ccc4c(S(=O)(=O)O)cc(S(=O)(=O)O)c(N)c4c3O)c(C)c2)ccc1/N=N/c1ccc2c(S(=O)(=O)O)cc(S(=O)(=O)O)c(N)c2c1O`, the inhibition in test [1] was 80.8%.

Regarding `COc1cc(N)c(Cl)cc1C(=O)OCCN1CCCCC1`, the inhibition in test [1] was 6.86%.

Turning to `CC[C@H]1OC(=O)[C@@](C)(F)C(=O)[C@H](C)[C@@H](O[C@@H]2O[C@H](C)C[C@H](N(C)C)[C@H]2O)[C@](C)(OC)C[C@@H](C)C(=O)[C@H](C)[C@H]2N(CCCCn3cc(-c4cccc(N)c4)nn3)C(=O)O[C@]12C`, the inhibition in test [1] was 17.2%.

For `CN[C@@H]1CCc2[nH]c3ccc(C(N)=O)cc3c2C1`, the inhibition in test [1] came out at 9.03%.

With `O=C(CN1C2=NCCN2c2ccccc21)c1ccc(-c2ccccc2)cc1`, the inhibition in test [1] worked out at 11.4%.

As for `CCOc1cccc(NC(=O)c2ccc(N3CCCC3)c(C(F)(F)F)c2)c1`, the inhibition in test [1] was found to be 69.4%.

On to `Cc1cc(-c2nc(C(=O)Nc3cn(C4CCOCC4)nc3C(N)=O)co2)ccn1`, for which the inhibition in test [1] is 22.8%.

`CC(C)[C@@H](C)/C=C/[C@@H](C)[C@H]1CC[C@H]2/C(=C/C=C3\C[C@@H](O)CC[C@@H]3C)CCC[C@]12C`: in test [1], the inhibition is 11.8%.

For the molecule `CCN(CC)CCOc1ccc(Nc2ncc3cc(-c4c(Cl)cccc4Cl)c(=O)n(C)c3n2)cc1`, the inhibition in test [1] was 12.6%.

As to `OCc1cc([C@@H](O)CNCCCCCCOCCOCc2c(Cl)cccc2Cl)ccc1O`, the inhibition in test [1] is 59.3%.

Consider `Cc1cc(=O)oc2cc(O)ccc12`, for which, in test [1], the inhibition turned out to be 35.6%.

As for “BISMUTH SUBCITRATE POTASSIUM, CHEMBL1201186”, in test [2], the inhibition was 16.3%.

With `CN1CCN(CCCCN2C(=O)CN(/N=C/c3ccc(-c4ccc(Cl)cc4)o3)C2=O)CC1`, in test [1], the inhibition is -7.57%.

On to `O=c1ccc2cc3ccoc3cc2o1`, for which the inhibition in test [1] was 17.5%.

`CCCCCCCCCCCCCCCC[N+](C)(C)Cc1ccccc1`: the inhibition in test [1] stood at 36.2%.

On to `CCCCNc1ncc2c(-c3ccc(CN4CCN(C)CC4)cc3)cn([C@H]3CC[C@H](O)CC3)c2n1`, for which the inhibition in test [1] was found to be 62.3%.

For `CCN(Cc1ccccc1)C(=O)Cn1c(=O)n(C)c2cnc(-c3ccccc3)nc21`, the inhibition in test [1] came to 31.2%.

Turning to `Cc1ccc(-c2ncc[nH]2)cc1NC(=O)c1ccc(OCc2ccccn2)cc1`, the inhibition in test [1] is 21.3%.

On to `COc1ccc2cc(C(C)C(=O)Oc3ccc(C(N)=S)cc3)ccc2c1` (centres undefined), for which the inhibition in test [1] is 29%.

For the molecule `COc1ccc(CC2NCCc3c2[nH]c2ccc(C)cc32)c(Cl)c1OC` (centres undefined), the inhibition in test [1] amounted to -1.23%.

Take `CCc1cc(-c2[nH]nc(C)c2-c2ccc3c(c2)OCCO3)c(O)cc1O`: the inhibition in test [1] is 8.29%.

For the molecule `COc1ccc(N(C)c2nc(C)nc3ccccc23)cc1`, the inhibition in test [1] came to -1.78%.

On to `CCCCN1CCCC1CNC(=O)c1cc(C#N)c2ccccc2c1OC` (centres undefined), for which the inhibition in test [1] was found to be 6.77%.

In the case of `CC(=O)/N=c1/[nH]c(C)c(-c2ccc(Cl)c(S(=O)(=O)NCCO)c2)s1`, the inhibition in test [1] stood at 23.4%.

`NS(=O)(=O)c1cc2c(cc1C(F)(F)F)NC(Cc1ccccc1)NS2(=O)=O` (centres undefined): in test [1], the inhibition is 103%.

Consider `CN1CCN(CCCN2c3ccccc3Sc3ccc(C(F)(F)F)cc32)CC1`, for which the inhibition in test [1] was 59.5%.

With `Cc1ccc(F)cc1C(=O)Nc1ccc(C(=O)N2Cc3cccn3Cc3ccccc32)c(Cl)c1`, in test [1], the inhibition came out at -1.78%.

`O=[N+]([O-])c1cccc2c(Br)n[nH]c12`: the inhibition in test [1] turned out to be -0.83%.

On to `NC(C(=O)O)c1cc(O)cc(O)c1` (centres undefined), for which the inhibition in test [1] is 9.39%.

Regarding `C#CCN1C(C)=C(C(=O)OC)C(c2cccc([N+](=O)[O-])c2)C(C(=O)OCC)=C1C` (centres undefined), the inhibition in test [1] came out at -1.94%.

For the molecule `COC(=O)c1ccccc1COc1ccccc1[N+](=O)[O-]`, the inhibition in test [1] came to 35.8%.

On to `O=C(CCCl)NCc1ccccc1`, for which the inhibition in test [1] is -3.62%.

Turning to `Oc1nc(O)c2nc(O)[nH]c2n1`, the inhibition in test [1] was 12.1%.

As for `Cc1cccc(COc2cccc(/C=C3\C(=O)NN(c4ccccc4)C3=O)c2)c1`, the inhibition in test [1] turned out to be 6.83%.

As for `Cc1nc(C)c(C)nc1C`, the inhibition in test [1] was determined as -3.53%.

Turning to `CCSc1ccc2c(c1)N(CCCN1CCN(C)CC1)c1ccccc1S2`, the inhibition in test [1] is 70.4%.

Consider `O=C1c2ccccc2C(Cc2ccncc2)(Cc2ccncc2)c2ccccc21`, for which the inhibition in test [1] was determined as 3.99%.

In the case of `COc1ccccc1C(=O)Nc1cc2c(cc1N1CCCC1)n(C)c(=O)n2C`, in test [1], the inhibition is 46.1%.

As to `COc1ccc(/C=C\c2cc(OC)c(OC)c(OC)c2)cc1O`, the inhibition in test [1] was 14.7%.

For the molecule `CCC(CC)(CC(=O)Nc1cccc(/C=C/c2nc(C3CCC3)cs2)c1)C(=O)O`, the inhibition in test [1] was found to be 87.3%.

`COc1ccc(-c2csc(NC(=O)[C@H]3CCCCN3S(=O)(=O)c3ccc(C)cc3)n2)cc1`: the inhibition in test [1] is 0.15%.

For the molecule `c1ccc2[nH]c(-c3cscn3)nc2c1`, in test [1], the inhibition was 97.3%.

For the molecule `NS(=O)(=O)c1cc2c(cc1Cl)NC(CC1CCCC1)NS2(=O)=O` (centres undefined), in test [1], the inhibition amounted to 9.09%.

Consider `Cc1ccc(C(=O)c2cc(O)c(O)c([N+](=O)[O-])c2)cc1`, for which, in test [1], the inhibition is -8.08%.

Consider `O=C1/C(=C/c2ccccc2)C(NC2CCCCC2)c2ccccc21` (centres undefined), for which, in test [1], the inhibition amounted to 8.83%.

As to `CN(C)C(=O)Nc1cccc(-c2ccc(N(C)C)cc2)c1`, in test [1], the inhibition came to 94.6%.
